High-throughput results: PubChem, several laboratories
MazEF act: activators of E. coli MazEF toxin-antitoxin RNase, primary screen, biochemical, fluorescence, uHTS. Endoribonuclease toxin MazF (Escherichia coli (strain K12)), P0AE70. FAM/BHQ RNA-DNA oligo cleavage fluorescence, 5 h. activation, % at 20 µM. hit rate 0.32% among 350,000. AID 504720, 2011; in the data active means activation above about 50%
Target sequence (P0AE70 whole entry, looked up): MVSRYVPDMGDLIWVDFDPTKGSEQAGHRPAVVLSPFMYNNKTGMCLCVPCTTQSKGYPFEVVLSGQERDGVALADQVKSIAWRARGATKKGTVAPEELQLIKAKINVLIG
DUSP3 inh: VHR1 phosphatase inhibitors, primary screen, biochemical, absorbance, uHTS; Dual specificity protein phosphatase 3 (Homo sapiens), P51452; recombinant VHR phosphatase, pNPP absorbance; inhibition, % at 13.3 µM; hit rate 0.52% among 290,000; AID 1654, 2009; in the data active means inhibition above about 50%
Target sequence (P51452 whole entry, looked up): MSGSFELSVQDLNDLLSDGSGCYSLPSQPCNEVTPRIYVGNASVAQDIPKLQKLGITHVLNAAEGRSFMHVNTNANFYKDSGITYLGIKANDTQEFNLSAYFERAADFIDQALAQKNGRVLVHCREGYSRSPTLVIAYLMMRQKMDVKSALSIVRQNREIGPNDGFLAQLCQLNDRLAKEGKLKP
CCHFV vOTU inh: CCHFV vOTU protease inhibitors, primary screen, biochemical, Pep-AMC substrate, fluorescence | inhibition, % at 11.5 µM | Crimean-Congo hemorrhagic fever virus L polyprotein viral ovarian tumor (vOTU) protease … | hit rate 0.55% among 370,000; in the data active means inhibition above about 30%; further: 0% = vehicle wells with enzyme and 100% = no enzyme wells
BJeLR viability: MLPCN primary cell-based screen for lethality selective to Ras in HRASV12 cells; BJeLR (HRASV12) viability, CellTiter-Glo ATP luminescence, 48 h; inhibition, % (concentration not given with the values); hit rate 0.17% among 300,000; AID 1554, 2009; in the data active means inhibition above about 50%
3CLpro inhibitor: SARS-CoV 3CLpro protease inhibitors, primary screen, biochemical, quenched FRET | Replicase polyprotein 1ab (Severe acute respiratory syndrome coronavirus), P0C6X7 | recombinant SARS-CoV 3CLpro, quenched FRET peptide cleavage | hit rate 0.14% among 290,000 | inhibition, % at 6 µM; in the data active means inhibition above about 12%
The depositor's hits bear a star; . = no result shown; + = active, no number. An excerpt weighted towards active compounds, which were near 1.4% of everything screened.

SMILES | MazEF act | DUSP3 inh | CCHFV vOTU inh | BJeLR viability | 3CLpro inhibitor
C/C(CC(=O)Nc1cc(C)ccn1)=N\NC(=O)C(=O)Nc1cccc(C)c1 | 195* | 2 | -2 | -2 | 4
C#CCn1c(=NC(=O)c2sc3ccccc3c2Cl)sc2cc(S(N)(=O)=O)ccc21 | 63* | -3 | 24 | 4 | -2
CCOCCCNc1nc2c(C)cccn2c(=O)c1/C=C1\SC(=S)N(CC(C)C)C1=O | -427 | 41 | 11 | -19 | -1
C[C@H]1/C=C/CC(=O)N[C@@H](c2ccccc2)[C@@H](C)/C=C/CC(=O)N[C@H]1c1ccccc1 | . | . | -3 | . | .
CC(=O)n1cc(N(C(=O)CCl)c2ccc(C)cc2)c2ccccc21 | 1 | 30 | 2 | 84* | 9
COc1ccc2cc([C@H](C)C(=O)OCc3cn(CC(=O)c4ccc(O)cc4)nn3)ccc2c1 | 3 | . | 9 | . | .
O=C(COCc1ccccc1)N1CCC(Oc2cccnc2)CC1 | . | . | 1 | . | .
CCN1C(=O)C(=Cc2cccc(OC)c2Oc2ccc([N+](=O)[O-])cc2[N+](=O)[O-])SC1=S | 2 | 2 | 1 | 94* | 3
COc1ccc(NC(=O)N2CCC(N(C)CCC(C)C)CC2)cc1OC | . | . | 0 | . | .
CCOC(=O)N1CCN(C(=O)CCCN2C(=O)CSc3nc(C)cc(C)c32)CC1 | 4 | 51* | 12 | 7 | -1
c1ccc(Cn2ccc3ccc(-c4ccc5ccn(Cc6ccc(-c7ccccc7)cc6)c5c4)cc32)cc1 | . | . | 9 | . | .
N#Cc1ccc(Cn2ccc3ccc(-c4ccc5ccn(C(=O)C6CCC6)c5c4)cc32)cc1 | . | . | 3 | . | .
COc1ccccc1Nc1n[nH]c(=S)s1 | -4 | 51* | -12 | 2 | 3
COc1ccc(-n2c(COc3ccc(Cl)cc3)nnc2SCC(=O)c2ccc(-c3ccccc3)cc2)cc1 | . | . | 7 | . | .
CCCc1sc(N/N=C/c2ccccn2)nc1-c1ccc(F)cc1 | -20 | -5 | . | 61* | -6
C=CCn1c(SCC(=O)Nc2ccccc2-c2ccccc2)nnc1-c1ccc(Cl)cc1 | . | . | 20 | . | .
COc1ccc(N(C(=O)c2cccnc2)S(=O)(=O)c2ccc(F)cc2)cc1 | 4 | 53* | -6 | 2 | -3
C[C@H]1C2CC(OC(=O)NCc3ccc(Cl)cc3)C(C2)[C@H]2CCCCN21 (stereo partly drawn) | . | . | -10 | . | .
Cc1ccc(CNC(=O)c2cn(C)c3ccc(S(=O)(=O)N4CCOCC4)cc3c2=O)cc1 | 0 | 52* | -15 | 11 | 0
CCOC(=O)/C(C#N)=C(C)/C=C1\Sc2ccccc2N1CC | -634 | -2 | -9 | -1 | -4
CC1(c2ccc3ccccc3c2)NC(=O)N(CC(=O)NCc2cccs2)C1=O (stereo not drawn) | 5 | -7 | 6 | -7 | 5
COC(=O)Cn1c2ccc(OC)cc2c2nc3ccccc3nc21 | 236* | 7 | -5 | -2 | -6
CCc1ccc(S(=O)(=O)Nc2c(NC3CCCCC3)c3ccccc3oc2=O)cc1 | -1 | 57* | . | -1 | 1
Cc1ccc(N(C)c2nc(N)nc(N)c2N=O)cc1 | . | . | 61* | . | .
CC(C)n1nnnc1C1(C)CN(S(C)(=O)=O)CC(=O)N1Cc1cccc(C(F)(F)F)c1 (stereo not drawn) | . | . | -5 | . | .
SMILES | MazEF act | DUSP3 inh | CCHFV vOTU inh | BJeLR viability | 3CLpro inhibitor
CC(=O)Nc1cccc(C(=O)/C=C/c2ccc(/C=C/C(=O)c3cccc(NC(C)=O)c3)cc2)c1 | . | 28 | 2 | 81* | 0
CC1=CC2=C(C=O)C(=O)C(C)(O)C(O)C2=CO1 (stereo not drawn) | 242* | . | 13 | . | .
CC(C)CNS(=O)(=O)CC1NCc2ccccc21 (stereo not drawn) | . | . | 6 | . | .
CCOCCCNc1nc2c(C)cccn2c(=O)c1/C=C1\SC(=S)N(C(C)CC)C1=O (stereo not drawn) | 603* | 6 | -5 | 6 | 1
O=C1CC(NCc2ccncc2)C(=O)N1c1ccc(Cl)cc1 (stereo not drawn) | -11 | 19 | 6 | -7 | -6
Cc1c(C(=O)N2CCN(C(=O)c3ccco3)CC2)oc2c(Cl)cccc12 | 9 | . | -4 | 2 | .
COC(=O)Cn1cc(C=C2C(=O)N(C)C(=O)N(C)C2=O)c2ccccc21 | 195* | 15 | -6 | -1 | 1
O=C(COC(=O)c1nc(Cl)ccc1Cl)NC1CCCCCC1 | -1 | . | -4 | 0 | .
CNC(=S)N(CCc1c(C)[nH]c2ccc(OC)cc12)Cc1ccco1 | -9 | 57* | 2 | -8 | 1
CCn1c(SCC(=O)NN=Cc2cc(OC)ccc2OC)nnc1-c1ccc(OC)cc1 | . | . | -5 | . | .
O=C(NC(NC1CCS(=O)(=O)C1)C(=O)c1cccs1)c1ccccc1 (stereo not drawn) | 3 | 28 | 2 | -11 | 0
CCC(CC)c1nnc(NC(=O)c2c(-c3ccccc3)noc2C)s1 | 12 | 50* | 3 | -3 | 2
CCOC(=O)c1cccc(NC(=O)CSc2nc(N)cc(N)n2)c1 | -1 | 56* | -2 | 1 | 0
CCOCCOC(=O)c1[nH]c2c(c1C)C(=O)CC(c1cc(OC)c(OC)c(OC)c1)C2 (stereo not drawn) | 4 | 10 | -2 | 5 | -3
Cc1cc(NC(=O)C2CC(c3ccc(F)cc3)=NO2)n(-c2ccccc2)n1 (stereo not drawn) | 21 | 50* | -5 | 8 | -3
Cc1ccc(NC(=O)c2cc(=O)c3ccccc3o2)c(C)c1 | 2 | 58* | 4 | -8 | 1
CC(C)Oc1cccc(-c2n[nH]c(=S)n2N=Cc2ccc(O)cc2O)c1 | . | . | 7 | . | .
COC(=O)C1CN(Cc2ccc(OC)cc2)CCS(=O)(=O)N1Cc1ccc(C)cc1 (stereo not drawn) | . | . | 2 | . | .
COc1cccc(C2=NOC(C(=O)Nc3cc(C)nn3-c3ccccc3)C2)c1OC (stereo not drawn) | 4 | 34 | -4 | -7 | -3
Cn1nc(-c2ccccc2)c2nc3ccccc3nc21 | + | 5 | 9 | -13 | 5
COc1cc(C2NC(=O)NC(C)=C2C(C)=O)ccc1O (stereo not drawn) | 83* | 13 | 12 | 5 | -4
Cc1cc(C)c2c(c1)-c1cc(C)nn1C(c1ccc3c(c1)OCO3)N2 (stereo not drawn) | -3 | 56* | -10 | 0 | 2
O=C1C(NC(=O)N2c3ccccc3C=Cc3ccccc32)CCCCN1Cc1cccc(Cl)c1 (stereo not drawn) | . | . | 2 | . | .
O=C(NCCN1CCCCC1)Nc1cccc(F)c1 | 14 | 57* | -5 | 8 | -1
Cn1nc([N+](=O)[O-])nc1Sc1nnc(-c2ccccc2)o1 | 11 | 39 | 3 | 56* | -1
